Test results reported in PubChem BioAssay (NCI).
Values joined by “and” are separate entries in the source; they are usually repeats but may differ in a detail not shown here. Equal entries are not always repeated. About 79,000 compounds went through this panel and 15% of them were active in at least one assay; those are over-represented in the sample as a whole. A number with no mark means an inactive call. Active and inactive are the calls of the source. Rule as the data show it: active = growth inhibition above about 70%; inactive = the rest.

Experiments:
[1] = NCI Yeast Anticancer Drug Screen. Data for the rad50 strain (AID 155);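 also: 0% = growth of vehicle-only cultures of the same strain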; conditions: S. cerevisiae rad50 strain growth inhibition, active compounds read high
In short: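 DNA repair mutant yeast, compound exposure, growth read-out; inhibition is taken relative to vehicle.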

[2] = NCI Yeast Anticancer Drug Screen. Data for the mec2-1 strain (AID 157); conditions: S. cerevisiae mec2-1 strain, active compounds read high
In short: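 Vehicle-treated cultures served as reference for growth inhibition of compound-exposed mec2-1 yeast.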

[3] = NCI Yeast Anticancer Drug Screen. Data for the sgs1 mgt1 strain (AID 161);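 also: 0% = growth of cultures given vehicle only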; conditions: S. cerevisiae sgs1 mgt1 strain, active compounds read high
In short: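 Test agents were incubated with a DNA-repair-mutant yeast strain. Growth was then read and compared against vehicle-treated controls.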

[4] = NCI Yeast Anticancer Drug Screen. Data for the cln2 rad14 strain (AID 165);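 also: 0% = growth equal to vehicle treated cultures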; conditions: S. cerevisiae cln2 rad14 strain, active compounds read high
In short: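 Each compound was tested on cln2 rad14 yeast. Inhibition of growth was calculated against vehicle-exposed controls.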

[5] = NCI Yeast Anticancer Drug Screen. Data for the bub3 strain (AID 167); conditions: S. cerevisiae bub3 mutant strain, active compounds read high
In short: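 In this screen, a yeast mutant lacking normal mitotic checkpoint function is challenged with compound. Relative growth versus vehicle gives the inhibition value.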

[6] = NCI Yeast Anticancer Drug Screen. Data for the mlh1 rad18 strain (AID 175); conditions: S. cerevisiae mlh1 rad18 strain growth inhibition, active compounds read high
In short: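 Vehicle-treated cultures served as the reference for growth inhibition in a yeast strain carrying DNA damage repair alterations exposed to each compound.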

[7] = at 5.0 µM (retest, dose inferred, filed as 0.5)
[8] = at 50.0 µM (retest, dose inferred, filed as 5.0)

Structure (SMILES) | growth inhibition [1, 7] | growth inhibition [1, 8] | growth inhibition ([1]; at 50.0 µM) | growth inhibition [2, 7] | growth inhibition [2, 8] | growth inhibition ([2]; at 50.0 µM) | growth inhibition [3, 7] | growth inhibition [3, 8] | growth inhibition ([3]; at 50.0 µM) | growth inhibition [4, 7] | growth inhibition [4, 8] | growth inhibition ([4]; at 50.0 µM) | growth inhibition [5, 7] | growth inhibition [5, 8] | growth inhibition ([5]; at 50.0 µM) | growth inhibition [6, 7] | growth inhibition [6, 8] | growth inhibition ([6]; at 50.0 µM)
Cc1c(N)nc([C@H](CC(N)=O)NC[C@H](N)C(N)=O)nc1C(=O)N[C@H](C(=O)N[C@H](C)[C@@H](O)CC(=O)N[C@H](C(=O)NC(O[C@@H]1O[C@@H](C)[C@@H](N)[C@@H](O)[C@H]1O)C(O)c1nc(-c2nc(C(=O)NCCCCN)cs2)cs1)[C@@H](C)O)[C@@H](O[C@@H]1O[C@@H](CO)[C@@H](O)[C@H](O)[C@@H]1O[C@H]1O[C@H](CO)[C@@H](O)[C@H](OC(N)=O)[C@@H]1O)c1c[nH]cn1 (some centres not stated) | 96% (active) | 98% (active) | 91.7% (active) | 98% (active) | 98% (active) | 92.8% (active) | 98% (active) | 98% (active) | 92.7% (active) | 96% (active) | 97% (active) | 89.8% (active) | 97% (active) | 98% (active) | 92.9% (active) | 94% (active) | 97% (active) | 90.2% (active)
CC(=O)OC(C)(C)/C=C/C(=O)[C@](C)(O)[C@H]1[C@H](O)C[C@@]2(C)[C@@H]3CC=C4[C@@H](C[C@H](O)[C@H](O)C4(C)C)[C@]3(C)C(=O)C[C@]12C | 15% | 98% (active) | 92.1% (active) | 52% | 99% (active) | 93.5% (active) | 13% | 98% (active) | 93.3% (active) | 43% | 98% (active) | 91.1% (active) | 65% | 99% (active) | 91.5% (active) | 55% | 98% (active) | 91.8% (active)
COc1cc(C(c2c(O)c3ccccc3oc2=O)c2c(O)c3ccccc3oc2=O)cc(OC)c1O | 4% | 20% | 75% (active) | -2% | 19% | 44.3% | -2% | 12% | 54.7% | 0% | 0% | 70.8% (active) | -5% | -10% | 50% | -7% | 2% | 90.6% (active)
[Cl][Sn]1([c]2ccccc2)[O]CCNCC[O]1 | 22% | 97% (active) | 88.1% (active) | 9% | 99% (active) | 91.2% (active) | 12% | 99% (active) | 90.8% (active) | 6% | 97% (active) | 91.8% (active) | 9% | 98% (active) | 90% (active) | 19% | 97% (active) | 91.8% (active)
C[C@]12CC[C@H]3[C@@H](CCC4=CC(=O)CC[C@@H]43)[C@@H]1CC[C@@H]2OC1(O)C(=O)c2ccccc2C1=O | -7% | 47% | 65.2% | -6% | 21% | 27.4% | -2% | 59% | 74.8% (active) | -16% | 22% | 20.5% | -8% | 44% | 69.9% | 11% | 44% | 61.7%
O=C1C(Cl)=C(Cl)C(=O)N1c1ccc(F)cc1 | 53% | 99% (active) | 52% | 42% | 100% (active) | 28.8% | 28% | 100% (active) | 88.3% (active) | 24% | 99% (active) | 89.2% (active) | 35% | 99% (active) | 90.8% (active) | 45% | 100% (active) | 48.1%
c1cnc2c(c1)ccc1cccnc12 | 58% and 14% | 97% (active) and 99% (active) | 99.5% (active) and 99.2% (active) | 32% and 27% | 99% (active) | 99.2% (active) and 98.9% (active) | 50% and 13% | 98% (active) | 98.3% (active) and 99% (active) | 6% and -24% | 98% (active) and 90% (active) | 98% (active) and 96.2% (active) | 42% and 4% | 98% (active) and 99% (active) | 98.8% (active) and 99% (active) | 52% and 17% | 97% (active) and 98% (active) | 98.8% (active)
CCC[CH2][Sn]1([CH2]CCC)[O]C(=O)c2cccnc2[O]1 | 34% | 94% (active) | 85.3% (active) | 31% | 97% (active) | 85.5% (active) | 42% | 97% (active) | 85.3% (active) | 22% | 93% (active) | 78.4% (active) | 47% | 97% (active) | 87.7% (active) | 51% | 97% (active) | 84.5% (active)
COC(=O)C1=C(C)NC(=S)NC1c1ccc(N(CCCl)CCCl)cc1Cl (configuration not stated) | 10% | 94% (active) | 51.1% | -28% | 96% (active) | 86.7% (active) | 1% | 95% (active) | 86.2% (active) | -8% | 92% (active) | 61.9% | 81% (active) | 97% (active) | 96.5% (active) | 13% | 94% (active) | 91.3% (active)
